The assay has as its target Metabotropic glutamate receptor 5 (Homo sapiens) (UniProt P41594). Put plainly: mGlu5 glutamate response modulation at 10 µM, profiling panel, selectivity assay for mGlu8/mGlu7 PAM project, cell-based, calcium fluorescence, glutamate curve fold shift (AID 743419). As to conditions: mGlu5 cells, Fluo-4 calcium, glutamate CRC shift, glutamate EC50 fold shift, stronger effect = higher value.

Structures are written as SMILES.

Sequence of Metabotropic glutamate receptor 5 (Homo sapiens) (P41594 whole entry, looked up): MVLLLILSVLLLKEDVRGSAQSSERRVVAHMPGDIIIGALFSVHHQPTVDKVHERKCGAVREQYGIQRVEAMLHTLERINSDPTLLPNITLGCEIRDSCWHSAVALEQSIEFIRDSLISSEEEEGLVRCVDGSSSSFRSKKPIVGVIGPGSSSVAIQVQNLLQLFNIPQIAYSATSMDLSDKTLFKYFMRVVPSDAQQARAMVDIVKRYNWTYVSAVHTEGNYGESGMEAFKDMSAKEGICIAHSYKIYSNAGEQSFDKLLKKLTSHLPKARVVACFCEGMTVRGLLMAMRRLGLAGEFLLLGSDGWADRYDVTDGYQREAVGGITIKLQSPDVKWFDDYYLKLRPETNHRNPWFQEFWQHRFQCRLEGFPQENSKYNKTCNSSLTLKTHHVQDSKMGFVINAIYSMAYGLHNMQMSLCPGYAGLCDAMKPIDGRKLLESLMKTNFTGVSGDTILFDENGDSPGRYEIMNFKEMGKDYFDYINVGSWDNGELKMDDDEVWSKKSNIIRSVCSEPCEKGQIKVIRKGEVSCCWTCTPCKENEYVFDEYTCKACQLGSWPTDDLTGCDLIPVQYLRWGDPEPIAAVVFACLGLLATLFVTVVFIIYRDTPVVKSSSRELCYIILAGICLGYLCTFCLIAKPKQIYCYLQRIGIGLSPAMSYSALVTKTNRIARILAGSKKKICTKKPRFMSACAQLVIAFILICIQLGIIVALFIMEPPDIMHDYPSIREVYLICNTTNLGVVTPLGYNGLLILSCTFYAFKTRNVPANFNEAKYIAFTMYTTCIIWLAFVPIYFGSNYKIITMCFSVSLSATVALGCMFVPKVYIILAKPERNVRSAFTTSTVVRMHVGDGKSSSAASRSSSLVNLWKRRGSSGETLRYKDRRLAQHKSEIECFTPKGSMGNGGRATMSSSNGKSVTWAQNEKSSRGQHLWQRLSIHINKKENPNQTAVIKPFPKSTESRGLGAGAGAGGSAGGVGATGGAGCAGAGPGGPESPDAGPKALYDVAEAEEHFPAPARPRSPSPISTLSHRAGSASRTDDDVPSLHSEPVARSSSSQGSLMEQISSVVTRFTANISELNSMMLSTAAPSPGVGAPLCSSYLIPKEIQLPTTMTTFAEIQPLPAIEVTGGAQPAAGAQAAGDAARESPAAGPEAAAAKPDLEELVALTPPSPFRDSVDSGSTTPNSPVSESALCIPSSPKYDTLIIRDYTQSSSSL

Regarding `COC(=O)c1ccc(-n2c(C)cc(C(=O)CSc3ccc(NC(C)=O)cc3)c2C)cc1`, the fold shift is 1.45.

(Values after PubChem BioAssay AID743419 (Vanderbilt Specialized Chemistry Center, 2014).)
